# Many of the other results were omitted from the sample, so the strongest signals are more common in it than they were.
# Tests used:
# Experiment in all cases: glycan array binding signal (z-score within array); higher = stronger binding
# Settings in all cases: glycan notation: IUPAC condensed, linker removed
# [1] = target: Fuc(a1-2)Gal(b1-3)[Fuc(a1-4)]GlcNAc(b1-3)[Fuc(a1-3)[Gal(b1-4)]GlcNAc(b1-6)]Gal(b1-4)Glc
# Outline: (§1)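 Columns mapping to the same glycan were averaged after glycan names were converted to IUPAC-condensed notation. The data come from 3228 arrays in the Consortium for Functional Glycomics database, limited to those with an available protein sequence. Binding is reported as a within-array Z-score averaged across arrays of one protein sequence and across linkers.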
# [2] = target: Fuc(a1-2)[Gal(a1-3)]Gal(b1-3)GalNAc(b1-3)Gal(a1-4)Gal(b1-4)Glc
# Outline: as §1
# [3] = target: Fuc(a1-2)[Gal(a1-3)]Gal(b1-4)GlcNAc(b1-3)GalNAc
# Outline: as §1
# [4] = target: Fuc(a1-2)[GalNAc(a1-3)]Gal(b1-3)GlcNAc(b1-3)GalNAc
# Outline: as §1
# [5] = target: Fuc(a1-3)[Gal(b1-4)]GlcNAc
# Outline: as §1
# [6] = target: Fuc(a1-3)[Gal3S(b1-4)]Glc
# Outline: as §1
# Gal(a1-3)GalNAc = target: Gal(a1-3)GalNAc
# Outline: as §1
# Gal(a1-4)GlcNAc = target: Gal(a1-4)GlcNAc
# Outline: as §1
# [7] = target: Gal(b1-3)GlcNAc(b1-3)GalNAc
# Outline: as §1
# [8] = target: Gal(b1-3)GlcNAc(b1-6)[Gal(b1-3)]GalNAc
# Outline: as §1
# [9] = target: Gal(b1-3)[Fuc(a1-4)]GlcNAc(b1-2)Man
# Outline: as §1
# [10] = target: Gal(b1-3)[Fuc(a1-4)]GlcNAc(b1-6)GalNAc
# Outline: as §1
# [11] = target: Gal(b1-4)GlcNAc(a1-6)Gal(b1-4)GlcNAc
# Outline: as §1
# [12] = target: Gal(b1-4)GlcNAc(b1-2)Man(a1-3)[Gal(b1-4)GlcNAc(b1-2)Man(a1-6)]Man(b1-4)GlcNAc(b1-4)GlcNAc
# Outline: as §1
# [13] = target: Gal(b1-4)GlcNAc(b1-2)[Gal(b1-4)GlcNAc(b1-4)]Man(a1-3)[GlcNAc(b1-4)][Gal(b1-4)GlcNAc(b1-2)[Gal(b1-4)GlcNAc(b1-6)]Man(a1-6)]Man(b1-4)GlcNAc(b1-4)GlcNAc
# Outline: as §1
# [14] = target: Gal(b1-4)GlcNAc(b1-6)[Gal(b1-3)]GalNAc
# Outline: as §1
# [15] = target: Gal3S(b1-4)[Fuc(a1-3)]GlcNAc
# Outline: as §1
# Gal4S(b1-4)GlcNAc = target: Gal4S(b1-4)GlcNAc
# Outline: as §1
# Gal6S(b1-3)GlcNAc6S = target: Gal6S(b1-3)GlcNAc6S
# Outline: as §1
# [16] = target: GlcNAc(a1-4)Gal(b1-4)GalNAc
# Outline: as §1
# [17] = target: GlcNAc(b1-3)Gal(b1-4)GlcNAc(b1-3)Gal(b1-4)GlcNAc(b1-3)Gal(b1-4)GlcNAc(b1-2)Man(a1-3)[GlcNAc(b1-3)Gal(b1-4)GlcNAc(b1-3)Gal(b1-4)GlcNAc(b1-3)Gal(b1-4)GlcNAc(b1-2)Man(a1-6)]Man(b1-4)GlcNAc(b1-4)GlcNAc
# Outline: as §1
# [18] = target: GlcNAc(b1-3)Gal(b1-4)GlcNAc(b1-3)Gal(b1-4)GlcNAc(b1-3)Gal(b1-4)GlcNAc(b1-3)Gal(b1-4)GlcNAc(b1-2)[GlcNAc(b1-3)Gal(b1-4)GlcNAc(b1-3)Gal(b1-4)GlcNAc(b1-3)Gal(b1-4)GlcNAc(b1-3)Gal(b1-4)GlcNAc(b1-6)]Man(a1-6)[GlcNAc(b1-3)Gal(b1-4)GlcNAc(b1-3)Gal(b1-4)GlcNAc(b1-3)Gal(b1-4)GlcNAc(b1-3)Gal(b1-4)GlcNAc(b1-2)Man(a1-3)]Man(b1-4)GlcNAc(b1-4)[Fuc(a1-6)]GlcNAc
# Outline: as §1
# [19] = target: Man(a1-2)Man(a1-2)Man(a1-3)Man
# Outline: as §1
# [20] = target: Man(a1-2)Man(a1-2)Man(a1-6)[Man(a1-3)]Man
# Outline: as §1
# Man(a1-2)Man(a1-3)Man = target: Man(a1-2)Man(a1-3)Man
# Outline: as §1
# [21] = target: Man(a1-2)Man(a1-3)[Man(a1-2)Man(a1-6)]Man(a1-6)[Man(a1-2)Man(a1-2)Man(a1-3)]Man
# Outline: as §1
# [22] = target: Man(a1-2)Man(a1-3)[Man(a1-2)Man(a1-6)]Man(a1-6)[Man(a1-2)Man(a1-2)Man(a1-3)]Man(b1-4)GlcNAc(b1-4)GlcNAc
# Outline: as §1
# [23] = target: Man(a1-2)Man(a1-3)[Man(a1-6)]Man(a1-6)[Man(a1-2)Man(a1-3)]Man(b1-4)GlcNAc(b1-4)GlcNAc
# Outline: as §1
# [24] = target: Man(a1-2)Man(a1-6)[Man(a1-3)]Man(a1-6)[Man(a1-2)Man(a1-2)Man(a1-3)]Man
# Outline: as §1
# [25] = target: Man(a1-2)Man(a1-6)[Man(a1-3)]Man(a1-6)[Man(a1-2)Man(a1-2)Man(a1-3)]Man(b1-4)GlcNAc(b1-4)GlcNAc
# Outline: as §1
# [26] = target: Man(a1-3)[Man(a1-6)]Man(a1-6)[Man(a1-2)Man(a1-3)]Man(b1-4)GlcNAc(b1-4)GlcNAc
# Outline: as §1
# [27] = target: Man(a1-3)[Man(a1-6)]Man(a1-6)[Man(a1-3)]Man(b1-4)GlcNAc(b1-4)GlcNAc
# Outline: as §1
# [28] = target: Man(a1-3)[Man(a1-6)]Man(b1-4)GlcNAc(b1-4)GlcNAc
# Outline: as §1
# Man(a1-6)Man = target: Man(a1-6)Man
# Outline: as §1
# [29] = target: Neu5Ac(a2-3)Gal(b1-4)GlcNAc(b1-2)Man(a1-3)[GlcNAc(b1-4)][Neu5Ac(a2-3)Gal(b1-4)GlcNAc(b1-2)Man(a1-6)]Man(b1-4)GlcNAc(b1-4)GlcNAc
# Outline: as §1
# [30] = target: Neu5Ac(a2-3)Gal(b1-4)GlcNAc(b1-3)Gal(b1-4)[Fuc(a1-3)]GlcNAc
# Outline: as §1
# [31] = target: Neu5Ac(a2-3)Gal(b1-4)GlcNAc(b1-6)[Neu5Ac(a2-3)Gal(b1-3)]GalNAc
# Outline: as §1
# [32] = target: Neu5Ac(a2-3)[GalNAc(b1-4)]Gal(b1-4)Glc
# Outline: as §1
# [33] = target: Neu5Ac(a2-6)Gal(b1-4)GlcNAc(b1-2)Man(a1-3)[Gal(b1-4)GlcNAc(b1-2)Man(a1-6)]Man(b1-4)GlcNAc(b1-4)GlcNAc
# Outline: as §1
# [34] = target: Neu5Ac(a2-6)Gal(b1-4)GlcNAc(b1-2)Man(a1-3)[GlcNAc(b1-2)Man(a1-6)]Man(b1-4)GlcNAc(b1-4)GlcNAc
# Outline: as §1
# [35] = target: Neu5Ac(a2-6)Gal(b1-4)GlcNAc(b1-3)Gal(b1-3)GlcNAc
# Outline: as §1
# Neu5Ac(a2-6)GalNAc = target: Neu5Ac(a2-6)GalNAc
# Outline: as §1
# [36] = target: Neu5Ac(a2-6)GlcNAc(b1-4)GlcNAc(b1-4)GlcNAc
# Outline: as §1
binder,measurement,setting,value
Banana lectin (Musa acuminata) (protein) MNGAIKVGAWGGNGGSAFDMGPAYRIISVKIFSGDVVDAVDVTFTYYGKTETRHFGGSGGTPHEIVLQEGEYLVGMKGEFGNYHGVVVVGKLGFSTNKKSYGPFGNTGGTPFSLPIAAGKISGFFGRGGDFIDAIGVYLEP,glycan array binding signal (z-score),[1],-0.195
same,glycan array binding signal (z-score),[2],-0.195
same,glycan array binding signal (z-score),[3],-0.195
same,glycan array binding signal (z-score),[4],-0.188
same,glycan array binding signal (z-score),[5],-0.193
same,glycan array binding signal (z-score),[6],-0.192
same,glycan array binding signal (z-score),Gal(a1-3)GalNAc,-0.194
same,glycan array binding signal (z-score),Gal(a1-4)GlcNAc,-0.194
same,glycan array binding signal (z-score),[7],-0.195
same,glycan array binding signal (z-score),[8],-0.173
same,glycan array binding signal (z-score),[9],-0.19
same,glycan array binding signal (z-score),[10],-0.19
same,glycan array binding signal (z-score),[11],-0.196
same,glycan array binding signal (z-score),[12],-0.161
same,glycan array binding signal (z-score),[13],-0.197
same,glycan array binding signal (z-score),[14],-0.193
same,glycan array binding signal (z-score),[15],-0.19
same,glycan array binding signal (z-score),Gal4S(b1-4)GlcNAc,-0.195
same,glycan array binding signal (z-score),Gal6S(b1-3)GlcNAc6S,-0.195
same,glycan array binding signal (z-score),[16],-0.174
same,glycan array binding signal (z-score),[17],-0.179
same,glycan array binding signal (z-score),[18],-0.139
same,glycan array binding signal (z-score),[19],3.39
same,glycan array binding signal (z-score),[20],8.43
same,glycan array binding signal (z-score),Man(a1-2)Man(a1-3)Man,5.44
same,glycan array binding signal (z-score),[21],7.92
same,glycan array binding signal (z-score),[22],3.85
same,glycan array binding signal (z-score),[23],6.18
same,glycan array binding signal (z-score),[24],6.72
same,glycan array binding signal (z-score),[25],7.63
same,glycan array binding signal (z-score),[26],5.95
same,glycan array binding signal (z-score),[27],3.55
same,glycan array binding signal (z-score),[28],7.64
same,glycan array binding signal (z-score),Man(a1-6)Man,-0.076
same,glycan array binding signal (z-score),[29],-0.191
same,glycan array binding signal (z-score),[30],-0.195
same,glycan array binding signal (z-score),[31],-0.194
same,glycan array binding signal (z-score),[32],-0.193
same,glycan array binding signal (z-score),[33],-0.142
same,glycan array binding signal (z-score),[34],-0.102
same,glycan array binding signal (z-score),[35],-0.194
same,glycan array binding signal (z-score),Neu5Ac(a2-6)GalNAc,-0.192
same,glycan array binding signal (z-score),[36],-0.194
